Laboratory results from PubChem BioAssay (EPA / NIEHS).
Inconclusive results are not listed. Calls of active or inactive are those of the source. How the source made its calls: active means hit-call score of the fitted dose curve at least 0.9, where 1 is the maximum; inconclusive means response in the unintended direction; inactive means score below 0.9.

Biological target: human Vitamin D Receptor (VDR), VDR (gene 7421) (UniProt P11473)
Assay: ATG_VDR_TRANS: Attagene TRANS-FACTORIAL HepG2 Assay for human Vitamin D Receptor (VDR) (AID 2283022)
In short: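 Multiplexed TRANS reporter in HepG2; 24 h treatment; reporter mRNA by RT-PCR plus capillary electrophoresis; upregulation scored relative to DMSO.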

human Vitamin D Receptor (VDR), VDR (gene 7421), sequence (P11473 whole entry, looked up): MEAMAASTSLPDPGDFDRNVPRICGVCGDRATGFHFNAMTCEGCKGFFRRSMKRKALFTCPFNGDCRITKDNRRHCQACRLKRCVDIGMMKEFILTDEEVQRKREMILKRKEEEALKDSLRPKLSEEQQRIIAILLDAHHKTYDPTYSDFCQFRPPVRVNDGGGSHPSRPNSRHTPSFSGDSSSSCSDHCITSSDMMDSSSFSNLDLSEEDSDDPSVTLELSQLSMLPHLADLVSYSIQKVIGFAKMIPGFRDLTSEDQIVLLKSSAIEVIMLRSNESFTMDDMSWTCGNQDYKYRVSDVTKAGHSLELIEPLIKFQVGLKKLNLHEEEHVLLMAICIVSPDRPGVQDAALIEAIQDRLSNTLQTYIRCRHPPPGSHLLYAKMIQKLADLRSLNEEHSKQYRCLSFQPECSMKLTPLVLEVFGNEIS

Row | Structure (SMILES) | outcome
1 | N#Cc1ccc(Cl)cc1 | inactive
2 | OCC(c1ccc(Cl)cc1)c1ccc(Cl)cc1 | inactive
3 | O=C1c2ccccc2C(=O)C1C(=O)C(c1ccccc1)c1ccc(Cl)cc1 (stereo not given) | inactive
4 | C[C@@H]1O[C@@H](O[C@H]2C[C@@H](O)[C@]3(CO)[C@H]4[C@H](O)C[C@]5(C)[C@@H](C6=CC(=O)OC6)CC[C@]5(O)[C@@H]4CC[C@]3(O)C2)[C@H](O)[C@H](O)[C@H]1O | inactive
5 | CC(F)(F)CC(F)(F)F | inactive
6 | CC[N+](CC)(CC)CC | inactive
7 | CC(=Cc1ccccc1)[N+](=O)[O-] | inactive
8 | CCOCn1c(-c2ccc(Cl)cc2)c(C#N)c(Br)c1C(F)(F)F | inactive
9 | CN(C)c1ccc(N=O)cc1 | inactive
10 | O=CCCl | inactive
11 | C[CH2][Hg][S]c1ccccc1C(=O)O | inactive
12 | Brc1c(Br)c(Br)c(Oc2c(Br)c(Br)c(Br)c(Br)c2Br)c(Br)c1Br | inactive
13 | O=C(O)COc1ccc(Cl)cc1 | inactive
14 | O=[N+]([O-])c1cc([As](=O)(O)O)ccc1O | inactive
15 | C#CCO | inactive
16 | CCNc1nc(NCC)nc(SC)n1 | inactive
17 | O=S(=O)(Oc1ccc(Cl)cc1)c1ccc(Cl)cc1 | inactive
18 | C1CCC(C2CCCCC2)CC1 | inactive
19 | CC(C)C(C)(N)C#N (stereo not given) | inactive
20 | N#Cc1ccccc1N | inactive
21 | CCOP(=S)(OCC)Oc1ccc(Cl)cc1Cl | inactive
22 | C=CC(=O)NC(C)(C)CC(C)=O | inactive
23 | CN(N=O)c1ccc([N+](=O)[O-])cc1 | inactive
24 | CCCCCCCCCCCCCl | inactive
25 | O=C(NC(=O)c1c(F)cccc1F)Nc1ccc(Cl)cc1 | inactive
